Screens (PubChem)
Only some compounds are listed: those with a hit (about 3.4% of all), similar ones and a draw of the others.
FBW7 act – human FBW7 E3 ligase activation, primary screen | Q969H0 | AlphaScreen FBW7–phospho-cyclin E peptide binding, activator screen | normalized activity (activation), % at 26.1 µM | 0.13% of 650,000 active | AID 1259310; in the data active means normalized activity above about 1.9%;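 further: purified mutant Fbw7 with reduced substrate affinity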
MITF primary – human MITF inhibition, primary screen; O75030; AlphaScreen MITF homodimerization, bead proximity signal; inhibition, % at 2.6 µM; 0.91% of 650,000 active; AID 1259374; in the data active means inhibition above about 50%;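 further: 0% = vehicle wells with protein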
Target sequence (O75030 whole entry, looked up): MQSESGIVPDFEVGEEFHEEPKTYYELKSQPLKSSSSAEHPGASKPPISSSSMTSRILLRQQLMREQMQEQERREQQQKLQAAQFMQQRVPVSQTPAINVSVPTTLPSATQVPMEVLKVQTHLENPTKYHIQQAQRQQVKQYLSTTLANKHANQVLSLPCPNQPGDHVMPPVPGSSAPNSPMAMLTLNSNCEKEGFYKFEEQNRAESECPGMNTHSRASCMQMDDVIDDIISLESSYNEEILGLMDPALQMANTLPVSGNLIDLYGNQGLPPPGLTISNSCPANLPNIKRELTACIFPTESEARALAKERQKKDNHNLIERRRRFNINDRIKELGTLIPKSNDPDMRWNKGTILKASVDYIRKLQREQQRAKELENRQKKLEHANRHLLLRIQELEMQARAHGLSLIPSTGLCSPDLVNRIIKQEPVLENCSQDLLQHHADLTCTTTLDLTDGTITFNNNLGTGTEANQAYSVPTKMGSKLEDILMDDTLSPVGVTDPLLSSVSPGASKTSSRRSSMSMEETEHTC
GPR151 activ – activates the human receptor GPR151. 1% of 650,000 active. activation, % at 11.2 µM. PathHunter beta-arrestin GPR151 cells, luminescence. Q8TDV0. AID 1508602; in the data active means activation above about 4.9%;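 further: 0% = median of compound wells and 100% = cells with positive control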
TEAD-YAP block – TEAD-YAP interaction inhibition; HEK-TIYL cells, TEAD-Gal4/YAP UAS-luciferase luminescence; inhibition, % at 9.12 µM; 1.4% of 640,000 active; AID 1259422; in the data active means inhibition above about 32%;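 further: 0% = median of test compound wells and 100% = reference inhibitor wells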
GPR151 conf act – confirmation of human GPR151 activators; shares compounds with GPR151 activ; activation, % at 11.2 µM; GPR151 PathHunter beta-arrestin cells, luminescence, 90 min; % of EA-reagent control over plate median; AID 1508609; 6,700 tested, under 10 active;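 active means mean percent activation across replicates above the confirmation screen cutoff of 4.91%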
GPR119 ag – activates human GPR119 in a GPR151 counter-screen; activation, % at 11.2 µM; shares compounds with GPR151 activ; GPR119 PathHunter beta-arrestin cells, luminescence, 90 min; 0 = compound-well median, 100 = enzyme-acceptor control; 0.3% of 6,700 active;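 active means mean percent activation in the counterscreen above 29.09%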;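 further: counterscreen on off-target GPR119 to flag nonselective hits from the GPR151 activator screen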
Starred values were filed as active, the others as inactive; nt = no result shown; ! = repeats disagree.

SMILES	FBW7 act	MITF primary	GPR151 activ	TEAD-YAP block	GPR151 conf act	GPR119 ag
Cc1csc2ncc(C(=O)Nc3ccc(F)c([N+](=O)[O-])c3)c(=O)n12	0	14	0	-4	nt	nt
CCCC(=O)N(c1ccc2oc(C)c(C(=O)OC)c2c1)S(=O)(=O)c1ccc2ccccc2c1	0	7	5.2*	-37	-1	-8
CC1=C(C#N)C(=O)NC(=O)/C1=C\c1ccc(-c2cccc(C(=O)OC(C)C)c2)o1	0	5	5.0*	14	-1	8
CO/N=C(\CSc1ccccc1OC)c1sc2ncnn2c1C	0	-5	3	-15	nt	nt
Cn1nccc1Nc1ccc(N2CCC(C(=O)NCc3cccc(C(F)(F)F)c3)CC2)nn1	0	-3	5.2*	11	1	1
CC1CCCC(NC(=O)c2ccc(CNS(=O)(=O)c3ccc(F)cc3)cc2)C1C (centres undefined)	0	-3	6.3*	-5	0	-10
O=C1COc2cc(S(=O)(=O)Nc3ccc(F)cc3)ccc2N1	0	7	6.7*	-6	1	0
COCCN(CCOC)S(=O)(=O)c1ccc(C(=O)Nc2nc(-c3ccc(OC)cc3)cs2)cc1	0	-7	-1	1	nt	nt
COc1ccc(CCNC(=O)c2csc(Nc3ccc(-n4ccnc4)cc3)n2)cc1	0	3	6.0*	58*	0	30*
CCC(=O)Nc1cccc(NC(=S)NC(=O)c2ccccc2OC)c1	0	12	8.8*	-50	0	-9
CCN(CC)c1ccc(CN2CCc3nc(C)[nH]c(=O)c3C2)cc1	0	-18	-1	4	nt	nt
FC(F)(F)c1ccc(-c2cnnc(N3CCCCCC3)n2)cc1	0	2	0	7	nt	nt
Cc1cccc(-n2c(-c3ccco3)nn(CC(=O)N(C(C)C)C(C)C)c2=O)n1	0	-1	-1	-1	nt	nt
CC(=O)N/C(=C\c1ccccc1)C(=O)NC(C)(C)C	0	-4	5.6*	4	0	-10
C=CCc1ccccc1OCC(O)CN1CCN(c2ccc(F)cc2)CC1 (centres undefined)	0	2	2	8	nt	nt
COc1cc(Nc2nc(NCCCN3CCCC3=O)c3ncn(CCN4CCCC4=O)c3n2)cc(OC)c1OC	0	4	6.5*	0	0	-7
O=C(O)c1cccc(NC(=S)N/N=C/c2ccc(F)cc2)c1	0	-9	3	-25	nt	nt
CC(=O)c1cccc(S(=O)(=O)NCC(c2ccco2)N2CCCCC2)c1 (centres undefined)	0	-11	7.0*	10	0	0
CC[C@@H]1NC(=O)[C@H]2CN(C(=O)c3cccc(Cl)c3)CCN2C1=O	0	6	13*	-2	1	10
COc1ccc(CNc2nc3nc(C)c(C)c(=O)n3[nH]2)cc1	0	-12	5.5*	-11	1	17
CC(NCCc1ccc(O)cc1)C(O)c1ccc(O)cc1 (centres undefined)	0	-3	0	0	nt	nt
O=C(Cc1ccccc1)N1CCC(=O)N(CC2CC2)CC1	0	10	9.9*	0	0	1
Cc1ccc(CS(=O)(=O)CCC(=O)NCCN(C)Cc2ccccc2)cc1	0	14	7.7*	-3	0	-1
CN1CCN(C(CNC(=O)c2ccc3c(c2)OCO3)c2ccc3c(c2)OCO3)CC1 (centres undefined)	0	-1	-2	-3	nt	nt
COc1cc(/C=C2/C(=N)N3N=C(C(F)(F)F)SC3=NC2=O)ccc1OCCOc1ccccc1Cl	0	16	-2	2	nt	nt
SMILES	FBW7 act	MITF primary	GPR151 activ	TEAD-YAP block	GPR151 conf act	GPR119 ag
COc1ccc(OC(=O)c2ccccc2Cl)c(C(C)=O)c1	0	-7	1	-10	nt	nt
Cc1ccccc1OCC(=O)Nc1ccc(Cl)cc1	0	10	-1	-42	nt	nt
C1=Nn2nnnc2NC1c1c[nH]c2ccccc12 (centres undefined)	0	9	-1	5	nt	nt
Cc1cccc(-n2nnnc2C(c2ccccc2)N2CCOCC2)c1 (centres undefined)	0	6	8.5*	12	1	11
COC(=O)C1(C(F)(F)F)C2C=CC(C2)N1c1nc2ccccc2s1 (centres undefined)	1	4	-1	14	nt	nt
C=C1C(C(=O)N2CCOCC2)C1C(=O)N1CCOCC1 (centres undefined)	0	13	5.4*	-7	0	7
CCOc1ccc(N2CC(C(=O)Nc3ccc(Br)cc3CC)CC2=O)cc1 (centres undefined)	0	4	4.9*	0	0	9
COc1ccc2c(c1)c1c(n2Cc2ccccc2)CCCC1	1	16	0	3	nt	nt
COc1ccc(OCC(=O)O/N=C(\N)c2ccc(OC)c(OC)c2)cc1	0	-9	8.2*	7	0	10
COc1ccc(-c2noc(-c3nnn(-c4ccc(C(C)C)cc4)c3N)n2)cc1	1	12	-1	-8	nt	nt
CC(C)n1cnc2c(Nc3ccc4c(c3)OCO4)nc(Nc3ccccc3)nc21	0	12	0	5	nt	nt
CC1CCN(c2nc(N3CC(C)OC(C)C3)nc(N)c2[N+](=O)[O-])CC1 (centres undefined)	0	-10	0	12	nt	nt
CCOC(=O)C1CCCN(Cc2ccc(NC(C)=O)cc2)C1 (centres undefined)	0	21	1	3	nt	nt
CC(C)N(C)C(=O)C1CC(=O)c2sc(NC(=O)c3ccccc3)nc2C1 (centres undefined)	0	11	6.4*	4	0	10
COc1cccc(C(=O)Oc2coc(CSc3ncccn3)cc2=O)c1OC	0	4	1	1	nt	nt
COc1ccc(OC)c(C2NC(C(=O)O)C3C(=O)N(c4cccc(C(=O)O)c4)C(=O)C23)c1 (centres undefined)	0	-3	5.0*	4	0	1
Cc1ccc(Cn2ccnc2SCC(=O)Nc2ccccc2F)cc1	0	-2	8.6*	5	0	-9
COc1ccc(-c2cnc(NCCCO)nc2)cc1	0	4	-2	-14	nt	nt
Cn1cccc1CN1CCN(C(=O)c2ccc(-c3ccccc3)cc2)CC1	0	33	1	-6	nt	nt
CCCCOc1ccccc1C1C(C(=O)OC)=CN(Cc2ccc(OC)c(OC)c2)C=C1C(=O)OC	1	10	0	0	nt	nt
CCOc1ccc(C(=O)NCCn2cc(SC(=N)N)c3ccccc32)cc1	0	1	5.0*	10	0	-4
COc1cccc(-c2nc3sc4c(c3c(=O)n2CC(=O)Nc2ccc(N(C)C)cc2)CCCC4)c1	0	21	0	-11	nt	nt
